About 83,000 compounds went through this panel and 20% of them were active in at least one assay; those are over-represented in the sample as a whole.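 Compound tested at a single concentration for 48 hours in 96-well plates; a percent growth value below 10 was scored as active.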 Active and inactive are the calls of the source.
Each compound was assayed on HL-60(TB) leukemia (assay: NCI-60 one-dose screen, 48 h (100 = growth as untreated, 0 = no growth, -100 = all killed)). Details: 10 µM unless noted.
For NC(=O)CC1(O)C=C(Br)C(=O)C(Br)=C1, the growth was -27.9% (active).
For CCc1cccc(C)c1NC(=O)c1sc2nc3c(cc2c1N)C(=O)CCC3, the growth was -22.4% (active).
For Cc1ccc2c(n1)C(=O)C(Cl)=C(Nc1ccccc1C(C)C)C2=O, the growth was -15.3% (active).
CCOC(=O)c1c(NC(=O)c2ccc(OC)cc2)sc2c(CN(C)C)c(O)ccc12 was tested, and the growth was 1.3% (active).
With CCOCCc1c(O)nc(SC)[nH]c1=O the growth was 93.3% (inactive).
For C=C1CC[C@@H]2[C@@](C)(CCC[C@]2(C)C(=O)O)[C@@H]1CC[C@H](CO)CCO, the growth was 93.7% (inactive).
With O=c1[nH]c2ccccc2cc1-c1nnc(Cc2ccccc2)o1 the growth was 27.1% (inactive).
In the case of Cc1cc2cccnc2c2ncccc12, the growth is reported as -11.4% (active).
Cn1c2c(c3ccc(Cl)c(Cl)c31)C(C#N)C(C)(C)NC2=O (stereo not given) was tested, and the growth was 69.3% (inactive).
With CCOC(=O)c1cnc2c(C)cc(C)cc2c1NCCCN(C)C the growth was 9.86% (active).
With Cc1ccc(-c2nn(Cc3cn(-c4cc(C)nc5ccccc45)nn3)c3ncnc(N)c23)cc1 the growth was 83.1% (inactive).
In the case of CN(C)C/C=C/C(=O)Nc1cc2c(Nc3ccc(F)c(Cl)c3F)ncnc2cc1OCCOC(F)F, the growth is reported as 13.2% (inactive).
For Cc1nc2sc(C(=O)Nc3cccc4ccccc34)c(N)c2cc1C(C)O (stereo not given), the growth was -24.1% (active).
With Cc1cc(=O)oc2cc(Oc3nc(-c4ccccc4)cn4c(-c5ccccc5)cnc34)ccc12 the growth was 85.2% (inactive).
With COc1cccc(-c2nnc(COc3ccc(-c4nc5ccccc5[nH]4)cc3OC)o2)c1 the growth was 103% (inactive).
In the case of COc1ccc(/C=N/Nc2cc(=O)[nH]c3ccc(C)cc23)cc1, the growth is reported as 94.2% (inactive).
For CC(C)Cn1c2c(c(=S)[nH]c1=O)CCC2, the growth was 107% (inactive).
With COc1cccc(CNc2cccc3cn[nH]c23)c1O the growth was 144% (inactive).
With CC1=NOC(=O)/C1=C\c1ccc(O)cc1 the growth was 105% (inactive).
COc1cc(/C=C\c2cc(OC)c(OC)c(OC)c2)cc(NC(=O)/C=C/c2cc(OC)c(OC)c(OC)c2)c1OC was tested, and the growth was -6.4% (active).
For O=C(/C=C(O)/C=C/c1ccc(SC(F)(F)F)cc1)/C=C/c1ccc(SC(F)(F)F)cc1, the growth was 81.9% (inactive).
COc1ccc(/C=C2/CN(CCC#N)C/C(=C\c3ccc(OC)cc3)C2=O)cc1 was tested, and the growth was 13.6% (inactive).
With Cc1cc2cn3c4ccc(O)cc4nc(N)c3c2cc1C the growth was -32.5% (active).
For O=C(Oc1cccc2ccccc12)c1ccccc1C(=O)c1ccccc1, the growth was -8.79% (active).
In the case of COc1ccccc1OCC(O)CO (stereo not given), the growth is reported as 74.1% (inactive).
With C[C@H]1[C@H](C)CC[C@]2(COC(=O)CCC(=O)O)CC[C@]3(C)C(=CC[C@@H]4[C@@]5(C)CCCNC(C)(C)[C@@H]5CC[C@]43C)[C@H]12 the growth was 49.3% [100 µM] (inactive).
In the case of CCOC(=O)n1cc(-c2nonc2-c2cn(C)c3ncccc23)c2cc(F)ccc21, the growth is reported as 92.8% (inactive).
With COc1cc(NC(=O)c2cccc(-c3cc(=O)c4c(O)c(OC)c(OC)cc4o3)c2)cc(OC)c1OC the growth was 78% (inactive).
In the case of COc1cc(NC(C)CCCN2C(=O)c3ccccc3C2=O)c2nc(C)ccc2c1OC (stereo not given), the growth is reported as 69.6% (inactive).
With CC1(C)C(=O)/C(=C\c2cccnc2)C[C@]2(C)[C@H]3CC[C@@H]4[C@@H](C(=O)/C=C/c5ccncc5)CC[C@@]4(C)[C@]3(C)CC[C@@H]12 the growth was -11% (active).
For CSc1nn2c(-c3cc4cc(Br)ccc4oc3=O)ccnc2c1C#N, the growth was 102% (inactive).
For C=CCn1cc(-c2nc3ccccc3s2)c2cc(-c3ccc4c5c(cccc35)C(=O)N(CCN3CCNCC3)C4=O)ccc21, the growth was 103% (inactive).
In the case of C#Cc1cccc(Nc2nc3cc([N+](=O)[O-])ccc3nc2Nc2ccc(O)cc2)c1, the growth is reported as 4.42% (active).
In the case of O=C(NCc1ccccc1O)c1cccc2ccccc12, the growth is reported as 66.7% (inactive).
In the case of C=C(C)[C@@H]1CC[C@]2(C(N)=O)CC[C@]3(C)[C@H](CC[C@@H]4[C@@]5(C)C/C(=C/c6ccco6)C(=O)C(C)(C)[C@@H]5CC[C@]43C)[C@@H]12, the growth is reported as 93.2% (inactive).
In the case of CC(C)(C)OC(=O)N1CCc2c(sc3ncnc(N/N=C/c4ccccc4Br)c23)C1, the growth is reported as 94.8% (inactive).
CCOC(=O)c1ccoc1 was tested, and the growth was 118% (inactive).
COC(=O)C(CC(=O)c1ccc(-c2ccccc2)cc1)c1ccccc1 (stereo not given) was tested, and the growth was 15.4% (inactive).
C/C=C/C1=CN2C(=O)c3cc(OC4OC(C)C(NC)C(C)(O)C4O)c(C)c(O)c3N=C[C@@H]2C1 (stereo not given in full) was tested, and the growth was -4.33% (active).
COc1ccc2cc1Oc1ccc(cc1)C[C@H]1c3c(cc4c(c3Oc3cc5c(cc3OC)CCN(C)[C@@H]5C2)OCO4)CCN1C was tested, and the growth was 36.3% (inactive).

Source: PubChem BioAssay (NCI)
